Compound activity deposited in PubChem BioAssay by several laboratories.
EP2 mod = modulates human prostaglandin E2 receptor EP2 signaling. P43116. EP2-expressing cells, cAMP HTRF FRET, PGE2 co-stimulation. induction, % at 25 µM. actives 0.83% (n = 260,000). AID 940;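 active = compounds whose cAMP rise, as percent of the full-agonist control response, exceeds 60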;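 also: rat C6 glioma line stably carrying human EP2 under a CMV promoter; the protocol text gives 20 µM as final concentration; 100% = response of wells given 1 µM PGE2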
CHT inh = human CHT choline transport inhibition; Q9GZV3; CHT-expressing cells, membrane potential dye, choline response; stronger effect = lower value; B-score at 10 µM; actives 0.86% (n = 310,000);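 active = B-score over 3 SD under the library average, and starting fluorescence ratio not unusually high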;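 also: choline stimulus applied at its EC90 after an EC20 pre-addition; B-score computed on integrated fluorescence ratio after choline addition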
Target sequence (Q9GZV3 whole entry, looked up): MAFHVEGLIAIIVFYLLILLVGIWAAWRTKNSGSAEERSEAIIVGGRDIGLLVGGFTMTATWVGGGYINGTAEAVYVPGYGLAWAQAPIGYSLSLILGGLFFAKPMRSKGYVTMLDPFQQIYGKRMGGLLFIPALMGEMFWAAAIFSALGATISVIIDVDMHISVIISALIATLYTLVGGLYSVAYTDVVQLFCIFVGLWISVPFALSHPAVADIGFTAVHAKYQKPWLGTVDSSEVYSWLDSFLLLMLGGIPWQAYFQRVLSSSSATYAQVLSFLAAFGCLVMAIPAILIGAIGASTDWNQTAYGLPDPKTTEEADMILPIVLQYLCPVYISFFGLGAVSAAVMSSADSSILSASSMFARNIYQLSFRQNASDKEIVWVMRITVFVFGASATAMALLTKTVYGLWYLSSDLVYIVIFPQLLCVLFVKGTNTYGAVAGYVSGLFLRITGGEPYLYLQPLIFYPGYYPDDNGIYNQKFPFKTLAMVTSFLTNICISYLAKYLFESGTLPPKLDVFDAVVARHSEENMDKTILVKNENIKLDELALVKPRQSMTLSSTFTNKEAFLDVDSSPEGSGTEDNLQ
PGE2 EP2 inh = inhibitors of human EP2 prostaglandin E2 receptor; inhibition, % at 25 µM; actives 0.52% (n = 260,000); C6 glioma cells expressing human EP2, cAMP TR-FRET; cells stimulated with saturating PGE2; P43116;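 active = percent inhibition above 40 after rounding to a whole number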;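 also: rat C6 glioma host cells with rolipram phosphodiesterase inhibitor present; the protocol text gives 20 µM as final concentration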
CHT allo act = allosterically activates the human high affinity choline transporter | CHT-expressing cells, membrane potential dye, choline EC20; stronger effect = higher value; LV-AA mutant CHT in HEK293 cells | AID 488977 | B-score at 10 µM | Q9GZV3 | actives 0.49% (n = 310,000);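 active = initial fluorescence not abnormally high and integrated response B-score, plate-corrected, over 3 SD above library mean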
* marks the source's active call; other numbers are inactive results; i = inactive; . = not tested or not shown. Hits are enriched below; roughly 2% of the tested compounds scored in any of these assays.

SMILES	EP2 mod	CHT inh	PGE2 EP2 inh	CHT allo act
Cc1ccc(OP(=O)(Oc2ccc(C)cc2)N2C=Cc3ccccc3[C@H]2C#N)cc1	36.4	.	42.5*	.
Cc1cc(-c2ccccc2)cc(-c2ccccc2)[n+]1CCc1ccccc1	.	i	.	i
COc1cc2c(cc1OC)[C@@]13CCN4C=C5CCO[C@H]6CC(=O)N2[C@H]1[C@H]6[C@H]5C[C@H]43	-8.8	.	53.3*	.
O=C(O)c1cc[c]([Hg][Cl])cc1	7.3	-6.1*	4.2	i
CC(=O)O/C(=C1\C[C@@H]2[C@H]3CC=C4C[C@@H](OC(C)=O)CC[C@]4(C)[C@@H]3CC[C@@]2(C)C1=O)C(F)(F)F	39.4	.	47.0*	.
CC(C)(CN1CCCC1)CN1C2CCC1CC(O)(c1ccccc1F)C2 (stereo not given)	-25.2	.	3.4	.
CCC1=C(C[C@H]2NCCc3cc(OC)c(OC)cc32)C[C@H]2c3ccccc3CCN2C1	20.6	.	52.2*	.
Clc1ccc(Cl)c2c1NC(c1cccnc1)C1CC=CC21 (stereo not given)	86.7*	.	7.4	.
Nc1cc[c]([Hg])cc1.Nc1nc2c(ncn2[C@H]2O[C@H](CO)[C@@H](O)[C@@H]2O)c(=[SH+])[nH]1	-43.0	.	103.7*	.
COc1ccc(C(=O)O)cc1OC	12.6	.	6.2	.
ClCC[N+]12CC[N+](CCCl)(CC1)C2 (tested in a mixture with another compound)	12.6	.	45.6*	.
CCCCCCC[n+]1ccc(-c2cc[n+](CCCCCCC)cc2)cc1	39.3	i	9.3	i
CSc1ncc(CN2C3CCC2CC(O)(c2nccn2C)C3)cn1 (stereo not given)	-11.3	.	4.3	.
O=c1c2ccccc2nc(SCC2CCCCO2)n1-c1ccccc1 (stereo not given)	63.8*	i	7.1	i
COCCOc1ccc(CN2C3CCC2CC(O)(c2ccccc2F)C3)cc1OC (stereo not given)	10.8	.	5.7	.
OC1(c2nccs2)COC2(CCNCC2)C1 (stereo not given)	-16.8	.	.	.
COc1cc(C)c(CN2C3CCC2CC(O)(c2nccn2C)C3)cc1OC (stereo not given)	-19.4	.	5.5	.
CCCSc1nc2ccccc2c(=O)n1-c1ccccc1C	74.9*	.	14.8	.
CCCCCCOC(=O)c1ccccc1N	63.9*	i	7.8	i
CN(C)c1ccc(/C=C/c2cc[n+](C)c3ccccc23)cc1	-86.5	.	56.2*	.
CC1CCCN(C2CCNCC2)C1 (stereo not given)	-6.5	.	15.3	.
C[C@]12CCC3C(CC[C@H]4C[C@H](OS(=O)(=O)O)CC[C@]34C)C1CCC2=O (stereo not given in full)	19.2	.	9.6	.
COc1ccc(C(C)(C)C)cc1CN1C2CCC1CC(O)(c1nccn1C)C2 (stereo not given)	-35.5	.	7.4	.
O=C(CN1C2CCC1CC(O)(c1ccco1)C2)N1c2ccccc2CCc2ccccc21 (stereo not given)	-33.9	.	.	.
CCCCn1c(N)c(C(=O)NCc2cccs2)c2nc3ccccc3nc21	61.6*	i	2.4	i
SMILES	EP2 mod	CHT inh	PGE2 EP2 inh	CHT allo act
C[C@]12CC[C@H](O)C[C@@H]1CC[C@H]1[C@H]2CC[C@@]2(C)[C@H](C3=CC(=O)OC3)[C@H](O)C[C@]12O	4.2	.	43.0*	.
CN(C)c1ccc(/C=C/C=C/c2sc3ccccc3[n+]2C)cc1	-77.1	i	46.0*	i
CNc1ccccc1C(=O)O	11.6	.	8.4	.
CC(C)OP(=O)(OC(C)C)C(O)c1ccccc1F (stereo not given)	2.4	i	49.7*	i
O=C(Oc1cccc2cccnc12)c1cccc(S(=O)(=O)N2CCCC2)c1	-15.6	.	16.0	.
O=C(CC[N+](=O)[O-])OC[C@H]1O[C@@H](O)[C@H](OC(=O)CC[N+](=O)[O-])[C@@H](OC(=O)CC[N+](=O)[O-])[C@@H]1OC(=O)CC[N+](=O)[O-]	17.9	.	15.6	.
COc1cc2c(cc1OC)-c1c(OC)c(OC)cc3c1C(C2)N(C)CC3 (stereo not given)	-1.8	i	17.6	8.4*
COc1ccccc1CC(=O)N1CCN(Cc2ccco2)C[C@@H]1C	-23.4	.	.	.
